# In the library only some 19% were active in any assay of this set; here they are far more common.
# DT40 TDP1 no CPT: qHTS for Inhibitors of human tyrosyl-DNA phosphodiesterase 1 (TDP1): qHTS in cells in absence of CPT. DT40 Tdp1-/- hTDP1 cells, no CPT, ATP luminescence, 48 h. Potency, µM (highest dose often 46.2 µM), inactives show at the top dose activity change, negative = growth inhibition, most hits filed as inhibitors. hit rate 15% among 420,000. AID 686978, 2013; also: potency is read from the fitted curve at half-maximal effect; % is scaled to controls: 0 for no effect and ±100 for the full control effect; nearly all actives have a fitted effect of over 55% in size
#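 Compound effects on proliferation are scored in DT40 Tdp1-/-;hTDP1 cells in the absence of CPT. ATP levels (CellTiter-Glo luminescence) are recorded after a ≥48 hr, 37 °C incubation.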
# TGFb SMAD3 inh: inhibitors of TGF-b signaling. HepG2 CAGA-GFP TGF-b/SMAD3 reporter, GFP fluorescence, 18 h; TGF-beta stimulated, 500 pg/mL final. Potency, µM (series often up to 46.1 µM), for inactives: at the top dose activity, negative = inhibition, actives largely listed as inhibitors. hit rate 1.2% among 410,000. AID 588855; also: potency is read from the fitted curve at half-maximal effect; % is scaled to controls: 0 for no effect and ±100 for the full control effect; nearly all actives have a fitted effect of over 65% in size
#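 Inhibition was scored as loss of TGF-beta-induced (500 pg/mL final, 18 hours, 37 degrees C) GFP in HEPG2 cells carrying a CAGA-GFP reporter, in DMEM with 1% FBS. Well GFP was summed per cell; Activity was normalised to unstimulated and stimulated DMSO wells, then concentration-response fitting.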
# HepG2 tox: HepG2 cytotoxicity, counter-screen for TGF-b inhibitors | hit rate 0.76% among 410,000 | Potency, µM (highest dose often 46.1 µM), for the others: at the top dose activity change, negative = cytotoxicity, hits mostly cytotoxic | HepG2 CAGA-GFP viability, ATP luminescence, 18 h; also: potency is read from the fitted curve at half-maximal effect
#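 CellTiter-Glo luminescence gave cytotoxicity after 18 hours at 37 degrees C. The cells were HepG2 CAGA-GFP in 1% FBS DMEM, stimulated with 500 pg/mL TGF-beta after compound addition. %Activity was normalised to no-cell wells (complete cell-killing) and DMSO (no toxicity), and curves were fitted and classified.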
# ASM inhibitor: blocks human secretory acid sphingomyelinase | Potency, µM (highest dose often 57.5 µM), for inactives: top-dose activity change, negative = inhibition, most hits filed as inhibitors | hit rate 0.006% among 340,000 | P17405 | placental ASM, HMU-PC fluorogenic substrate, 60 min; also: potency is read from the fitted curve at half-maximal effect
# Target sequence (P17405 47-631 limits assumed): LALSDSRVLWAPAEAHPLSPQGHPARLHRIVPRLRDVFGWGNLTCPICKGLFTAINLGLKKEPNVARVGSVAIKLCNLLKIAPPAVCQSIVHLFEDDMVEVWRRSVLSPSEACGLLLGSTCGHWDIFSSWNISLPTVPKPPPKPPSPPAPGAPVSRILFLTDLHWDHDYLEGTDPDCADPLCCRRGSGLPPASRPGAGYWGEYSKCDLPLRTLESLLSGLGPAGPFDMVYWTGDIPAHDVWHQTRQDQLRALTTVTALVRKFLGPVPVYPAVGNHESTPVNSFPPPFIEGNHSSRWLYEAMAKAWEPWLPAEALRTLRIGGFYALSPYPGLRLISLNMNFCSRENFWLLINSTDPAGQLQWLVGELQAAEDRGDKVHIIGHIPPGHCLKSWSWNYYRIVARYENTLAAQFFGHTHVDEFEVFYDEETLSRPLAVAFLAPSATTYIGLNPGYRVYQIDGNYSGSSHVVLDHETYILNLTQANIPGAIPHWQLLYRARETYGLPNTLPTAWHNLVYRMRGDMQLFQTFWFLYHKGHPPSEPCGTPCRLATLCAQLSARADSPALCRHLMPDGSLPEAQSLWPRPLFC
#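 HMU-PC0 cleavage (9 uM final) by human placental ASM, 60 min at 37 °C following 10 min compound exposure at RT; stopped at pH 10, fluorescence Ex 386/Em 447 nm.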
# IL1B secr inh: inhibitors of inflammasome signaling (IL-1 beta secretion). hit rate 4.7% among 360,000. THP-1 LPS/ATP IL-1B secretion, AlphaLISA, 16 h; hits give low values. activity change, % at 57.5 µM. AID 743279; in the data active = activity change below about -50%; inconclusive = mostly about -30% to -49%; also: % is scaled to controls: 0 for no effect and ±100 for the full control effect
#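 THP-1 cells pretreated 1 hr with compounds (up to 57.5 uM final), then stimulated with LPS (250 ng/mL final) plus ATP (1.25 mM final); secreted IL-1B measured by AlphaLISA after 16 hr, decreased signal indicating inhibition.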
# TDP1 cell CPT: DT40-hTDP1 cell growth loss with CPT; chicken DT40 Tdp1-/-;hTDP1 cells + 20 nM CPT, ATP luminescence, 48 h; Potency, µM (titrated, usually from 46.2 µM), for inactives: at the top dose activity change, negative = growth inhibition, hits mostly inhibitors; hit rate 12% among 420,000; AID 686979; also: potency is read from the fitted curve at half-maximal effect; % is scaled to controls: 0 for no effect and ±100 for the full control effect; nearly all actives have a fitted effect of over 55% in size
#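 Chicken DT40 Tdp1-/- cells complemented with human TDP1, 400 cells/well, exposed to compounds plus 20 nM camptothecin for at least 48 h at 37 C; viability read as ATP content by CellTiter-Glo luminescence.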
# The depositor's hits bear a star; i = inactive; ? = inconclusive; · = not tested or not shown; ! = repeats disagree; [ ] = dose if it differs, or a comment. Unless noted, calls follow the shape of the dose curve; as a rule, active = well fitted curve in the direction sought with a large enough effect; inconclusive = small, poorly fitted or top-dose-only effect, or another doubt; inactive = no such curve, though single readings can be large; an effect the other way counts as inactive or inconclusive.
SMILES,DT40 TDP1 no CPT,TGFb SMAD3 inh,HepG2 tox,ASM inhibitor,IL1B secr inh,TDP1 cell CPT
CCOc1ccc(C(=O)Nc2cccc(C(=O)O)c2)cc1Cl,?,11%,-9%,2%,-9,-12%
COc1cc(NC(=O)NCC2CCN(Cc3ccccc3F)CC2)cc(OC)c1,-3%,27%,-4%,3%,-10,-46%
CCn1nnnc1SCC(=O)Nc1ccc(F)cc1,?,14%,-35%,-8%,-6,-17%
O=C(CCCl)N1c2ccccc2C=Cc2ccccc21,15µM*,-22%,-16%,-12%,-29,?
CCN1CCN(c2cc(C)c3cc(NC(=S)NCCCN4CCc5ccccc5C4)ccc3n2)CC1,15µM*,?,-42%,163%,-23,?
COc1cc(CNC(=O)c2cnn(-c3ncc4c(n3)-c3ccccc3CC4)c2C)cc(OC)c1OC,-17%,·,·,·,·,-2%[9.04 µM]
Cc1ccc(-c2cc(C(=O)NCCc3ccccn3)c3ccccc3n2)c(C)c1,?,0%,11%,1%,?,?
COc1ccc2nccc(/C=C/c3ccc(N(C)C)cc3)c2c1,11µM*,-16%,-34%,·,·,?
COc1ccc(C(O)c2nc(-c3ccc(Cl)cc3)cs2)cc1 (stereo unspecified),?,-25%,-19%,·,-25,-61%
Nc1c(C(=O)Nc2ccc(S(=O)(=O)N3CCCC3)cc2)sc2nc3ccc(OC(F)(F)F)cc3cc12,18µM*,-12%,1.8µM*,21%,-97*,9.2µM*
CCn1cc([N+](=O)[O-])c(C(=O)N2N=C(c3cccc4ccccc34)CC2c2ccccc2O)n1 (stereo unspecified),13µM*,13µM*,-55%,?,?,?
Cn1c(CN2CCN(CCO)CC2)c(C#N)c2ccccc21,-14%,22%,9%,1%,38,1%
O=C(Nc1ccncc1)c1cccc(S(=O)(=O)N2CCN(c3ccc(F)cc3)CC2)c1,21µM*,0%,-22%,-1%,?,21µM*
C[C@@H]1CN([C@H](C)CO)C(=O)c2cc(NC(=O)Nc3ccc(C(F)(F)F)cc3)ccc2O[C@H]1CN(C)C(=O)Nc1ccc(F)cc1,?,?,0%,-26%,-61*,?
O=C(C[n+]1ccccc1Br)c1ccc(-c2ccccc2)cc1,-28%,?,-26%,·,·,?
CCCCCC(=O)N1C[C@H](O)[C@@H](n2cc(C3CC3)nn2)C[C@@H]1c1ccc(Cl)cc1,-14%,8%,-1%,·,-7,6%
CN(C)CCSc1nc(-c2ccccc2)nc2c1CCCC2,16µM*,7%,-23%,-2%,-71*,12µM*
Cc1ccc(-c2nc(C(=O)N3CCN(c4ccccc4)CC3)c3n2CCCCC3)cc1,·,1%,0%,·,·,·
CN1/C(=C\P(=O)(N(C)C)N(C)C)C(C)(C)c2ccccc21,3.7µM*,?,-33%,1%,-11,5.8µM*
O=C(/C=C/c1ccc([N+](=O)[O-])cc1)NCc1cccnc1,-11%,?,10%,-1%,-2,-16%
Cc1ccsc1C(=O)N1CCN(c2ncc(C(F)(F)F)cc2Cl)CC1,15µM*,-5%,-33%,3%,-20,12µM*
COc1ccc(C(CCN(Cc2ccc(OC)c(OC)c2)C(C)=O)c2ccccc2)cc1 (stereo unspecified),21µM*,-8%,-24%,-1%,?,21µM*
COc1cccc(NC(=O)CCc2nc(-c3ccccc3F)no2)c1,?,-17%,-14%,0%,-2,?
CCOC(=O)c1[nH]c2ccccc2c1NC(=O)c1cc(OC)cc(OC)c1,23µM*,-21%,-11%,·,·,23µM*
COc1ccccc1CNC(=O)c1ccc2c(c1)sc1nc(-c3ccc(F)cc3)cn12,8.2µM*,-21%,-6%,·,·,7.3µM*
SMILES,DT40 TDP1 no CPT,TGFb SMAD3 inh,HepG2 tox,ASM inhibitor,IL1B secr inh,TDP1 cell CPT
CSc1ccc(/C=N/NC(=O)c2ccccc2Cl)cc1,13µM*,24%,0%,2%,-17,16µM*
CC1=NN(c2ccc(C(F)(F)F)cn2)C(=O)C1,?,?,-55%,2%,-1,23µM*
COc1ccc(CCNC(=O)C2CCCN(c3nc4ccccc4s3)C2)cc1OC (stereo unspecified),?,3%,4%,-4%,-20,?
O/N=C/c1cc(Br)ccc1OCc1ccccc1F,-19%,?,-78%,-7%,-63*,-5%
Cc1cc(C(=O)N/N=C/c2cccc([N+](=O)[O-])c2)c2ccccc2n1,?,11%,6%,-1%,5,?
COc1ccc(OC)c(NC(=O)c2cnc(Nc3ccccc3OC)c3ccccc23)c1,5.8µM*,14%,-1%,·,-10,5.2µM*
O=C(CNC(=S)N(CCCN1CCOCC1)Cc1cccs1)NC1CCCCC1,-6%,1%,-24%,-3%,7,-11%
CCn1cc(C(=O)NCCCOC(C)C)c(=O)c2cc(S(=O)(=O)N3CCC(C)CC3)ccc21,?,-19%,-4%,-1%,3,?
O=C(COc1ccccc1C(=O)Nc1ccccc1)Nc1ccccc1F,16µM*,-2%,-1%,·,·,?
COc1ccc(OC)c(NC(=O)CC2C(=O)NCCN2C(=O)Nc2cccc(Cl)c2)c1 (stereo unspecified),-14%,2%,-30%,-2%,-66*,?
